Bioassay records as filed in PubChem.
Pf growth 48h – inhibits P. falciparum growth in the first generation, 48 h. P. falciparum luciferase growth in erythrocytes, 48 h. Potency, µM (highest dose often 28.7 µM), without a hit: top-dose activity change, negative = inhibition, actives largely listed as inhibitors. actives 5.9% (n = 310,000). AID 504832; note: potency is the fitted concentration of half-maximal effect
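Here the parasites carry a stable luciferase gene and grow inside erythrocytes in Albumax-based RPMI medium with compound for one erythrocytic cycle. Activity is scored as loss of luminescent signal.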
HCV inhibitor – blocks hepatitis C virus; Huh7.5.1 HCVcc-Cre infection, luciferase reporter, 44 h; Potency, µM (top dose mostly 41.8 µM), inactives show at the highest dose activity change, negative = inhibition, usual class: inhibitors; actives 3.4% (n = 340,000); note: potency is the fitted concentration of half-maximal effect
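1,000 cells/well; 4 h culture; + compound; + HCVcc-Cre (~0.5 moi); 44 h; luciferase substrate, RT 15 min; read 15 sec.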
HCMV antiviral – human cytomegalovirus inhibition | HFF cells, HCMV-luciferase reporter, 72 h; stronger effect = lower value | activity change, negative = inhibition, % at 57.5 µM | actives 4.5% (n = 410,000) | AID 1259415; in the data active = activity change below about -60%; inconclusive = no clear call, values can overlap the other calls; inactive = above about -39%
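Human foreskin fibroblasts infected with luciferase-reporter HCMV at MOI 1 PFU/cell, compounds at two doses. Luciferase measured 72 h post infection; normalized to buffer-only basal and Salinomycin (10uM) controls.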
Pf growth 96h – P. falciparum growth inhibition at 96 hours | AID 504834 | Potency, µM (doses to about 28.7 µM), without a hit: top-dose activity change, negative = inhibition, hits mostly inhibitors | P. falciparum luciferase reporter growth, 96 h | actives 6.9% (n = 320,000); note: potency is the fitted concentration of half-maximal effect
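P. falciparum expressing integrated firefly luciferase grown in erythrocytes (2% hematocrit, 0.05% parasitemia final) with compounds for 96 hours at 37 C, 5% CO2. Growth inhibition read as loss of luminescence after adding luciferase detection reagent.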
Starred values were filed as active, the others as inactive; ! = not confirmed by another sample. Sampled rows, rich in hits. Any-hit rate of the full collection: about 13%. Unless noted, calls come from the whole dose curve; as a rule, active = well fitted inhibition curve with a large enough effect; inconclusive = small, poorly fitted or top-dose-only effect, or another doubt; inactive = no such curve, though single readings can be large or run the other way. % is set by controls: 0 for no effect and ±100 for the full control effect.

Cc1[nH]c2ccccc2c1/C=N/Nc1ccc([N+](=O)[O-])cc1 was read as Pf growth 48h inconclusive, HCV inhibitor 2µM*, HCMV antiviral -30 and Pf growth 96h -5%.
For CCN(CC)CCCNC(=O)CSc1c2c(nc3cc(Cl)ccc13)CCCC2 the results were Pf growth 48h inconclusive, HCV inhibitor 10µM*, HCMV antiviral -107*! and Pf growth 96h 35%.
Screening CCOc1ccc(NC(=O)CC2C(=O)N(c3cccc(C)c3)C(=O)N2Cc2cccs2)cc1 (centres undefined) returned HCMV antiviral 10.
COc1ccc(CCNC(=O)CCS(=O)(=O)c2ccc3c(c2)NC(=O)C(C)S3)cc1OC (centres undefined) was read as Pf growth 48h -12%, HCV inhibitor 1%, HCMV antiviral -31 and Pf growth 96h 89%.
For CCOC(=O)C(C)NC(=O)C1CCN(c2ncnc3c2nc2n3CCCCC2)CC1 (centres undefined) the results were HCMV antiviral -85*.
CC1(C(=O)N2CCN(c3ccc([N+](=O)[O-])cc3)CC2)CC1(Cl)Cl (centres undefined) was read as Pf growth 48h 29%, HCV inhibitor 11µM*, HCMV antiviral inconclusive and Pf growth 96h inconclusive.
Cc1c(CNCCc2ccc(Cl)cc2)c(C(=O)O)c(C)n1-c1ccccc1 was read as Pf growth 48h 12%, HCV inhibitor 18%, HCMV antiviral 58 and Pf growth 96h 12µM*.
`O=C(/C=C/c1cccs1)Nc1cccnc1` gave Pf growth 48h 216%, HCV inhibitor -2%, HCMV antiviral 0 and Pf growth 96h 4.7µM*.
`C=CCN1C(=O)C(Cc2ccc(F)cc2)S/C1=N/N=C/c1ccco1` (centres undefined) gave Pf growth 48h 2%, HCV inhibitor -3%, HCMV antiviral 3 and Pf growth 96h inconclusive.
For ClC(Cl)(Cl)c1nc(N/N=C/c2ccncc2)c2ccccc2n1 the results were Pf growth 48h 2.3µM*, HCV inhibitor -13%, HCMV antiviral -36 and Pf growth 96h inconclusive.
CC(C)c1ccc(Nc2nc(NCc3ccco3)nc(N3CCOCC3)n2)cc1 was read as Pf growth 48h 13µM*, HCV inhibitor 10µM*, HCMV antiviral 15 and Pf growth 96h 33%.
`Cn1c(=O)c2c(SCC(=O)NCc3ccco3)nc(-c3ccccc3F)nc2n(C)c1=O` gave HCMV antiviral -2.
`CC(OC(=O)c1ccc(Cl)c([N+](=O)[O-])c1)C(=O)N1CCN(Cc2ccccc2)CC1` (centres undefined) gave Pf growth 48h 12µM*, HCV inhibitor inconclusive, HCMV antiviral -35 and Pf growth 96h inconclusive.
Screening COc1ccc(C)cc1N(C(=O)c1ccccc1)c1nc2ccccc2s1 returned Pf growth 48h 12µM*, HCV inhibitor 16µM*, HCMV antiviral -24 and Pf growth 96h 13µM*.
For CCCCNC(=S)N/N=C/c1sccc1C the results were Pf growth 48h inconclusive, HCV inhibitor -25%, HCMV antiviral -38 and Pf growth 96h inconclusive.
Screening Nc1c(S(=O)(=O)c2cccs2)c2nc3ccccc3nc2n1CCc1ccccc1 returned Pf growth 48h inconclusive and Pf growth 96h 3.3µM*.
COc1cccc(C2CC(=O)Nc3c2c(=O)[nH]c2ncnn32)c1OC (centres undefined) was read as HCMV antiviral 14.
`COc1ccc(NC(=O)c2ccco2)cc1NC(=O)c1cc(OC)c(OC)c(OC)c1` gave HCMV antiviral 15.
For CCN1CCN(Cc2ccc(NC(=O)c3ccc(C)c(NC(=O)c4nccn4C)c3)cc2C(F)(F)F)CC1 the results were Pf growth 48h inconclusive, HCV inhibitor -12%, HCMV antiviral -16 and Pf growth 96h -25%.
Screening Oc1ccccc1C=NNc1nc2ccccc2s1 returned HCV inhibitor inconclusive and HCMV antiviral 87.
For COc1ccc(C(CC(=O)N2CCCCC2)c2c(OC)cc(OC)c3c(-c4ccccc4)cc(=O)oc23)cc1 (centres undefined) the results were Pf growth 48h 12µM*, HCV inhibitor inconclusive, HCMV antiviral 19 and Pf growth 96h 13µM*.
For Cc1ccc(C(OC(=O)c2ccco2)C(=O)NC2CCCCC2)cc1 (centres undefined) the results were Pf growth 48h 7%, HCV inhibitor 1%, HCMV antiviral -98* and Pf growth 96h inconclusive.
For COc1ccc(C(=O)Nc2cc(OC)c(Cl)cc2OC)cc1 the results were Pf growth 48h 10%, HCV inhibitor inconclusive, HCMV antiviral 48 and Pf growth 96h 5.2µM*.
CCCc1cc(NCC2CCCO2)n2c(nc3ccccc32)c1C#N (centres undefined) was read as Pf growth 48h 5.2µM*, HCV inhibitor inconclusive and HCMV antiviral -5.
COc1cc2c(cc1OC)[C@@H]1C(=O)c3ccc4c(c3O[C@@H]1CO2)C[C@H](C(C)C)O4 was read as Pf growth 48h inconclusive, HCV inhibitor 0.32µM*, HCMV antiviral -94* and Pf growth 96h inconclusive.
`c1ccc(Cn2c(-c3ccccc3)c[n+]3c2SCCC3)cc1` gave Pf growth 48h 1µM*, HCV inhibitor 2.5µM*, HCMV antiviral inconclusive and Pf growth 96h inconclusive.
For Cc1cccc(NC(=O)c2cccc(OC(=S)N3CCOCC3)c2)c1 the results were Pf growth 48h inconclusive, HCV inhibitor inconclusive, HCMV antiviral -29 and Pf growth 96h 12%.
Screening Nc1nonc1-c1nc2ccccc2n1Cc1c(Cl)cccc1Cl returned HCMV antiviral 29.
Screening O=C(C1CC1)N1CCN(Cc2ccccc2)CC1 returned HCV inhibitor 7% and HCMV antiviral 39.
CCCc1cc(NCc2ccccn2)n2c(nc3ccccc32)c1C#N was read as Pf growth 48h 1.9µM*, HCV inhibitor 13µM*, HCMV antiviral 19 and Pf growth 96h 9%.
Screening CCOc1cc(C#N)c(NC(=O)Cn2nnc3ccccc32)cc1OCC returned Pf growth 48h 6%, HCV inhibitor -10%, HCMV antiviral 0 and Pf growth 96h 5.9µM*.
For Cc1ccc2nc(-c3ccc(NC(=O)CSc4ccccc4)cc3)[nH]c2c1 the results were Pf growth 48h inconclusive, HCV inhibitor 11µM*, HCMV antiviral inconclusive and Pf growth 96h inconclusive.
Screening CN(CC(=O)Nc1cccc(F)c1)S(=O)(=O)c1ccc2c(c1)n(C)c(=O)c(=O)n2C returned HCMV antiviral 25.
COC(=O)C1CCC(=O)N1C(c1ccc(OC)cc1)c1cc(OC)c(OC)c(OC)c1 (centres undefined) was read as HCV inhibitor inconclusive and HCMV antiviral -81*.
Cc1ccc(S(=O)(=O)c2c(Nc3cc(F)ccc3F)sc(C(=O)c3ccc(F)cc3)c2N)cc1 was read as HCMV antiviral -65*.
